# Results taken from the supplement of paper PMC10338343.
# ± gives the standard deviation.
# Assays:
# [1] = system: MILI (PIWIL2) piRISC loaded with L1MC piRNA (26 nt); experiment: pre-steady-state target cleavage rate (min^-1); guide: L1MC piRNA 5'p-UAACUAAAUACUAUGCAAGCUGUAGG; higher = faster piRNA-guided slicing of the target
# Outline: (§1)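 Active affinity-purified piRISC (1 nM) loaded with one synthetic guide was mixed with a transcribed, DNA-blocked target RNA library (0.1 nM), with or without 500 nM GTSF1 partner protein, in HEPES–potassium acetate buffer at 33 °C for 0–8 or 0–960 min. Uncleaved targets were sequenced, normalised to depth and to weakly complementary targets, and pooled across three trials, with k3 capped at 0.0001 min^-1. The pre-steady-state cleavage rate was determined with a burst-and-steady-state fit.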
# [2] = system: EfPiwi piRISC loaded with L1MC piRNA (26 nt); experiment: pre-steady-state target cleavage rate (min^-1); auxiliary factor: 500 nM Ephydatia muelleri Gtsf1; guide: L1MC piRNA 5'p-UAACUAAAUACUAUGCAAGCUGUAGG; MIWI and MILI are mouse PIWI proteins and EfPiwi is from a freshwater sponge; tags in brackets are library labels; higher = faster piRNA-guided slicing of the target
# Outline: as §1
# [3] = auxiliary factor: 500 nM mouse GTSF1
# [4] = auxiliary factor: none (no GTSF1)
Sequence,"pre-steady-state target cleavage rate [1, 3]","pre-steady-state target cleavage rate [1, 4]",pre-steady-state target cleavage rate [2]
UCCUGGUCCAGCUUGCAUAGUAUUUAGUUA,0.232 ± 0.02,0.0129 ± 0.0037,0.0262 ± 0.007
UCCUGGAUCAGCUUACAUAGUAUUUAGUUA,0.249 ± 0.014,0.00805 ± 0.0023,0.175 ± 0.039
UCCUGGAUCAGCGUUGCAUAGUAUUUAGUUA,0.212 ± 0.016,0.00789 ± 0.0028,0.021 ± 0.0057
UCCUCCUACACGCUUGCAUAGUAUUUAGUUA,0.207 ± 0.013,0.00734 ± 0.0025,0.00856 ± 0.003
UCCUGGAUCGCUUGCAUAGUAUUUAGUUA,0.29 ± 0.012,0.00599 ± 0.0021,0.065 ± 0.011
UCCUGCUACAGCUUGCAUAGGUAUUUAGUUA,0.00815 ± 0.0047,0.00421 ± 0.0024,0.00304 ± 0.0019
UCCUCCUACAGCUUGCAUAGUAUAAAGUUA,0.137 ± 0.023,0.00301 ± 0.0023,0.00527 ± 0.0031
UCCUGCAUGAGCUUGCAUAGUAUUUAGUUA,0.265 ± 0.019,0.01 ± 0.0025,0.0163 ± 0.0047
UCCUCCUACACCUUGCAUAGUAUAUAGUUA,0.199 ± 0.028,0.00295 ± 0.0027,0.00711 ± 0.0039
UCCUGGAUGUCGAUGCAUAGUAUUUAGUUUA,0.0871 ± 0.014,0.0069 ± 0.0031,0.00642 ± 0.0029
UCCUGGAACAGCUUGCAAAGUAUUAAGUUA,0.0867 ± 0.015,0.00516 ± 0.0022,0.00406 ± 0.003
UCCUCCUACAGCUUGCAUUGUAAUUAGUUA,0.166 ± 0.013,0.00423 ± 0.0019,0.00753 ± 0.0034
UCCUCCUACAGCUUGCAAAGUAUAUAGUUA,0.115 ± 0.015,0.00276 ± 0.0025,0.008 ± 0.0043
UCCUCCUACAGGUUGCUUAGUAUUUAGUUA,0.237 ± 0.011,0.00975 ± 0.0027,0.0231 ± 0.0065
UCCUGGUACAGCUACCAUAGUAUUUAGUUA,0.305 ± 0.044,0.00616 ± 0.0022,0.00432 ± 0.0019
UCCUGGAUGUCCUUGCAUAGUAUGUUAGUUA,0.0434 ± 0.0088,0.00471 ± 0.0025,0.00355 ± 0.0035
UCCUGCUACUGGUUGCAUAGUAUUUAGUUA,0.251 ± 0.018,0.0113 ± 0.0029,0.0113 ± 0.0035
